Reference: PubChem BioAssay AID734 (The Scripps Research Institute Molecular Screening Center, 2007)
Out of some 5,100 compounds screened, fewer than 10 were called active.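 How the source made its calls: active means inhibition above the mean inhibition over all tested compounds plus 3 SD (cut at about 75% in these data); inactive means the rest.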 Not all results are given here.

target: Collagenase 3 (Homo sapiens) (UniProt P45452); assay: human MMP13 inhibition, fluorescence-interfering compounds – biochemical, possible fluorescent artifacts, delta fluorescence, confirmation (AID 734); details: MMP13 fTHP FRET cleavage, delta fluorescence 4 h; active compounds read high;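 each compound tested at 4 µM nominal in triplicate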;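 further: 0% = DMSO only wells and 100% = 8 µM reference MMP13 inhibitor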

SMILES | inhibition
Nc1c(C(=O)NCCN2CCOCC2)c2nc3ccccc3nc2n1-c1ccc2c(c1)OCO2 | 4.11% (inactive)
N#Cc1nc(-c2ccccc2F)oc1NCc1ccccc1 | -7.81% (inactive)
CCN(CC)CCCN(Cc1cc2cc3c(cc2[nH]c1=O)OCO3)C(=O)Nc1ccccc1OC | 9.73% (inactive)
COc1ccc(-c2ccc(-c3noc(-c4ccccc4)n3)c(OC)n2)cc1 | 5.4% (inactive)
Cc1cccc(-n2c(SCCC(=O)O)nnc2-c2cccs2)c1C | 6.84% (inactive)
Cc1ccc2nc(N3CCN(Cc4nnnn4Cc4ccccc4)CC3)c(C#N)cc2c1 | 1.5% (inactive)
CCOC(=O)CN=C1CC(C)(C)CC2=C1Sc1ncnc(N(C)C)c1N2 | 8.62% (inactive)
CN1C(=O)Cc2cc(S(=O)(=O)N3CCOCC3)ccc21 | 2.06% (inactive)
Cc1oc2c(CN3CCOCC3)c(O)ccc2c(=O)c1-c1ccc(Br)cc1 | 6.41% (inactive)
CC(=O)Nc1ccc(Nc2ncnc3c2cnn3-c2cccc(C)c2)cc1 | 8.03% (inactive)
O=S(=O)(c1cccc(-c2cn3cc(Cl)ccc3n2)c1)N1CCOCC1 | 4.43% (inactive)
Cc1nc2c(C(=O)O)cnn2c(C)c1Cc1ccccc1F | 5.94% (inactive)
Cc1ccc(-n2ncc3c(=O)n(CC(=O)NCc4ccco4)cnc32)cc1C | 5.2% (inactive)
CC(C)(/C=N/O)/[N+]([O-])=C/c1ccccc1C(F)(F)F | 8.54% (inactive)
CN(C)c1ccc(C(=O)N2CC(=O)N(CCc3ccccc3)C(=O)C2)cc1 | 0.16% (inactive)
CCOC(=O)Cc1c(C)nc2c(-c3ccc(Cl)cc3)c[nH]n2c1=O | 17.8% (inactive)
COc1cccc2sc(Nc3nnc(-c4cccs4)o3)nc12 | -71.9% (inactive)
Nc1nc2n(n1)C(c1ccco1)CC(c1ccc(F)cc1)N2 (stereo unspecified) | 1.34% (inactive)
Cc1cccn2c(=O)c3cc(C(=O)N4CCN(C(=O)c5ccco5)CC4)n(C)c3nc12 | 0.62% (inactive)
CCOC(=O)N1CCC(NC(=O)c2cc3c(-c4cccc(OC)c4)nn(C)c3s2)CC1 | 1.92% (inactive)
COCCCNC(=O)c1ccc2nc3ccccc3c(=O)n2c1 | -3.91% (inactive)
COc1ccc(-c2noc(CCC(=O)NCc3cccnc3)n2)cc1 | -0.6% (inactive)
Cc1ccc(-c2cc(C(=O)N3CCOCC3)c3ccccc3n2)cc1 | 7.4% (inactive)
CCOC(=O)c1oc2cccc(OC(C)=O)c2c1C | 8.37% (inactive)

SMILES | inhibition
COc1ccc(C2C=C(C)Nc3nc(SC)nn32)cc1 (stereo unspecified) | -11.2% (inactive)
COc1ccc(O)c(C(=O)c2cc(C#N)c(=O)n(-c3c(C)n(C)n(-c4ccccc4)c3=O)c2)c1 | 6.02% (inactive)
COc1cc(OC)cc(-c2nnc(Nc3nc4c(F)cccc4s3)o2)c1 | 95.7% (active)
Cc1cc(=O)oc2cc(OC(C)C(=O)Nc3nccs3)ccc12 (stereo unspecified) | 3.57% (inactive)
CS(=O)(=O)N1CCc2cc(C(=O)N3CCOCC3)ccc21 | 5.36% (inactive)
O=C(CCSc1nnc2ccccn12)Nc1ccc(F)cc1 | 3% (inactive)
O=C1CCCN1CCCNc1ncnc2c1cnn2-c1ccc(Cl)cc1 | 3.23% (inactive)
CCCSc1n[nH]c(NC(C)=O)n1 | 3.35% (inactive)
O=S(=O)(NC1c2cccc3cccc(c23)C1N1CCNCC1)c1ccccc1 (stereo unspecified) | 8.95% (inactive)
NC(=O)C1CCCN(S(=O)(=O)c2ccc(Br)cc2)C1 (stereo unspecified) | 4.17% (inactive)
N=C1C(c2nc3ccccc3c(=O)[nH]2)=C(O)CN1CCc1ccccc1 | -5.72% (inactive)
COc1cc2cc(CN(CCN3CCCC3)C(=O)Nc3ccc(F)cc3)c(=O)[nH]c2cc1OC | 1.27% (inactive)
O=C1NC(c2ccco2)Nc2ccccc21 (stereo unspecified) | -3.14% (inactive)
O=C(Nc1ccc(-c2nc3cccnc3s2)cc1)c1ccc(Br)o1 | 2.61% (inactive)
CC1CCCC(C)N1C(=O)CSc1nnc(-c2c[nH]c3ccccc23)o1 (stereo unspecified) | 5.55% (inactive)
COc1ccc(-c2cn3c(C)c(C(=O)Nc4cc(NC(C)=O)ccc4OC)sc3n2)cc1 | 14.3% (inactive)
COc1cc2c(=O)n(CC3CCCO3)c(=O)n(CC(=O)Nc3ccc(F)cc3F)c2cc1OC (stereo unspecified) | 2.92% (inactive)
CC(C)OCCCn1c(-c2ccco2)nc2nc3ccccc3nc21 | -87.8% (inactive)
CCS(=O)(=O)Nc1cc(-c2nc3cccnc3s2)ccc1C | -0.51% (inactive)
Cc1ccc(-n2c(Cc3cccn3C)nnc2SCC(=O)Nc2ccc3c(c2)OCO3)cc1 | 3.78% (inactive)
CCOc1ccc(C2CC(c3cccc(Cl)c3)n3nc(N)nc3N2)cc1 (stereo unspecified) | 4.79% (inactive)
CCN1c2ccccc2-c2nc3ccccc3n2C1c1ccncc1 (stereo unspecified) | 2.69% (inactive)
CCOCCCn1c(C)nc2c(c1=O)c1nc3ccccc3nc1n2CCC1=CCCCC1 | -2.22% (inactive)
CC1=CC2=NC(=O)CC(C)(C(=O)N(CC(=O)NC(C)(C)C)C3CCCC3)N2C=C1 (stereo unspecified) | 2.69% (inactive)

SMILES | inhibition
CCCC(=O)N1CCN(c2nc(CC(C)C)c3c(c2C#N)CCC3)CC1 | 0.13% (inactive)
CC1CCCN(C/C(O)=C(\C#N)c2nc3ccccc3[nH]2)C1 (stereo unspecified) | 4.57% (inactive)
Oc1ccc(N=Cc2ccc(-c3cccs3)s2)cc1 | 90.8% (active)
CCCN(Cc1cc2cc(OC)ccc2[nH]c1=O)C(=O)c1ccncc1 | 4.53% (inactive)
COC(=O)c1c(-n2cnnn2)sc(C)c1C | 2.3% (inactive)
CC(Oc1ccc2oc(-c3ccccc3)c(C(=O)O)c2c1)C(=O)O (stereo unspecified) | -5.25% (inactive)
OCc1ccccc1OCCOc1ccc(Cl)c2cccnc12 | 6.18% (inactive)
Cc1ccc2c(c1)-c1cc(C)nn1C(c1ccc3c(c1)OCO3)N2 (stereo unspecified) | 6.53% (inactive)
CCOC(=O)c1cc2c(=O)n3ccccc3nc2n(C(C)C)c1=NC(=O)c1ccncc1 | -11.4% (inactive)
Cc1cc(N2CCOCC2)nc2ccc(NC(=O)CCC(=O)N3CCCC(C)C3)cc12 (stereo unspecified) | 2.6% (inactive)
O=C(c1cccs1)c1ccc(-c2cccs2)s1 | 3.04% (inactive)
CCS(=O)(=O)Nc1c(C(=O)O)[nH]c2ccccc12 | 3.79% (inactive)
CCOC(=O)N1CCC(N2C(=O)c3ccccc3C2Nc2cc(C(=O)OC)cc(C(=O)OC)c2)CC1 (stereo unspecified) | 3.52% (inactive)
Cc1nn(-c2ccccc2)c2sc(C(=O)OC3CCOC3=O)cc12 (stereo unspecified) | -15.6% (inactive)
COC(=O)c1ccc(Sc2ccc(C)cc2)c(N)c1 | -1.3% (inactive)
COC(=O)c1[nH]c2cccc(OC)c2c1NC(=O)CN1CCC(C(N)=O)(N2CCCCC2)CC1 | 5.66% (inactive)
CCN(CC)C(=O)Sc1cccc2cccnc12 | 7.36% (inactive)
COc1ccc2[nH]c(=O)c(-c3noc(-c4ccccc4)n3)cc2c1 | 3.55% (inactive)
O=C(c1ccc(Br)o1)N1CCN(Cc2ccc3c(c2)OCO3)CC1 | 3.6% (inactive)
O=S(=O)(Nc1ccc(-c2nc3cccnc3s2)cc1)c1cccs1 | 198% (active)
CCOC(=O)c1oc2cccc(OCC(O)CNC(C)C)c2c1C (stereo unspecified) | -6.29% (inactive)
COc1ccc(C(=O)NCc2nnc(SC)n2C2CCCCC2)cc1 | -1.48% (inactive)
COc1ccc2cc3cc(C(=O)NCCN4CCc5ccccc5C4)oc3nc2c1 | -102% (inactive)
CCOC(=O)c1cccnc1SCc1cc(=O)n2ccccc2n1 | 3.91% (inactive)

SMILES | inhibition
COc1ccc(-c2nnc(Nc3nc4c(OC)cccc4s3)o2)cc1 | 7.97% (inactive)
C=C(Cl)COc1ccc2c(CC)cc(=O)oc2c1 | 6.13% (inactive)
CC(O)Cn1ccccc1=N (stereo unspecified) | 4.32% (inactive)
O=C(Nc1ccc(-c2nc3cccnc3s2)cc1)c1ccco1 | 4.83% (inactive)
CC(=O)c1ccc(N2CCN(C(=O)c3cc(-c4ccc5c(c4)OCO5)nc4ccccc34)CC2)cc1 | 4.89% (inactive)
COc1cc2ccccc2cc1C(=O)OCC(=O)N1CCOCC1 | 6.42% (inactive)
O=c1[nH]c2cc3c(cc2cc1C(c1nnnn1C1CCCC1)N1CCSCC1)OCCO3 (stereo unspecified) | 1.34% (inactive)
N#Cc1nc(-c2cccs2)oc1N1CCOCC1 | -82.1% (inactive)
COC(=O)C1=CNC=C(C(=O)OC)C1c1cccc(OC)c1 | 27.7% (inactive)
Cc1cc(N2CCC(C)CC2)nc2ccc(N3C(=O)CCC3=O)cc12 | 4.49% (inactive)
CCOC(=O)CSc1nc(-c2ccncc2)ccc1C#N | 6% (inactive)
Cc1cc(C)c2c(N)c(C(=O)Nc3nccs3)sc2n1 | -7.23% (inactive)
CCOC(=O)N1CCC(N2C(=O)c3ccccc3C2Nc2ccc3c(C)cc(=O)oc3c2)CC1 (stereo unspecified) | -77% (inactive)
c1ccc(-c2noc(-c3cccc4ccccc34)n2)nc1 | 6.64% (inactive)
COc1ccc(-c2nc3nc(C)cc(C)n3n2)cc1 | 1.15% (inactive)
COC(=O)c1[nH]c2cccc(OC)c2c1NC(=O)CCN1CC(C)CC(C)C1 (stereo unspecified) | -1.84% (inactive)
O=C(Nc1ccon1)c1cnc2sccn2c1=O | 3.24% (inactive)
O=C(O)c1ccc(CSc2nnc(-c3ccncc3)n2CC2CCCO2)cc1 (stereo unspecified) | 5.15% (inactive)
O=C(Oc1cccnc1)c1ccco1 | 3.63% (inactive)
CC(C)CCNC(=O)C(c1ccco1)N(Cc1ccccc1)C(=O)c1snc(C(N)=O)c1N (stereo unspecified) | 2.54% (inactive)
CC(=O)Nc1nonc1-c1nc2ccccc2n1Cc1nnc(C)o1 | 4.74% (inactive)
COC(=O)c1nn(-c2ccc(-c3ccccc3)cc2)cc1O | -1.13% (inactive)
O=c1[nH]c(=O)n(Cc2ccccc2)c2nc(-c3ccco3)cc(C(F)(F)F)c12 | -103% (inactive)
Cc1ccc(S(=O)(=O)Nc2ccccc2C(N)=O)cc1 | 7.43% (inactive)
